Data as given in PubChem BioAssay AID504799 (The Scripps Research Institute Molecular Screening Center, 2011).
This is one part of the list. A number with no mark means an inactive call. Activity calls are given as the source filed them.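 How the source made its calls: active means mean activation over triplicate runs exceeds the adjusted cutoff derived for the parent primary screen (cut at about 19% in these data); inactive means the rest.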

Assay: fluorescence polarization artefacts, Cy5-IP20 alone – biochemical, triplicate, artefact control for PKA-R1A activator project, confirmation (AID 504799);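 further: no PKA protein present so any polarization rise reflects compound interference; 0% = tracer peptide mix alone and 100% = mix with added PKA catalytic subunit; higher means stronger polarization artifact and likely false positive in parent screen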
Conditions: Cy5-IP20 peptide alone, fluorescence polarization artifact counterscreen; at 11.4 µM; hits give high values

**Q.** With COc1ccc(CNc2nnnn2C)cc1 as the compound, how does the activation read?
**A.** 3.5%

**Q.** Which activation does the source give for CCOc1cc(C(=O)Nc2c(C)ccc3nsnc23)cc(OCC)c1OCC here?
**A.** 3.5%

**Q.** With CN(C(=O)CSc1nnc(Nc2ccccc2)s1)C1CCS(=O)(=O)C1 (stereo not given) as the compound, how does the activation read?
**A.** 0.22%

**Q.** Which activation does the source give for COc1ccccc1N1CC(C(=O)Nc2nnc(SCC(=O)NC(C)C)s2)CC1=O (stereo not given) here?
**A.** -0.21%

**Q.** For Cc1ccc2nc3c(cc(C(=O)NCCc4ccccc4)c(=N)n3CC3CCCO3)c(=O)n2c1 (stereo not given), which activation is on record?
**A.** 4%

**Q.** Which activation does the source give for COc1ccc(NC(=O)c2ccc(C#CC(C)(C)O)cc2)cc1 here?
**A.** -2.01%

**Q.** Which activation does the source give for CCC(Oc1ccccc1C)C(=O)Nc1ccc(S(=O)(=O)Nc2cc(C)on2)cc1 (stereo not given) here?
**A.** 2.96%

**Q.** For CCCC(=O)Nc1ncnc2c1ncn2[C@@H]1O[C@@H]2OP(=O)(O)OC[C@H]2[C@H]1OC(=O)CCC, which activation is on record?
**A.** 0.15%

**Q.** For O=C(Nc1ccc2c(c1)[C@@H]1C[C@@H](CC(=O)N3CCCCC3)O[C@@H](CO)[C@@H]1O2)NC1CCCCC1, which activation is on record?
**A.** 3.18%

**Q.** With N#Cc1ccccc1CN1C(=O)S/C(=C/c2cccn2-c2cccc(C(=O)O)c2)C1=O as the compound, how does the activation read?
**A.** 19.3% (active)
